From PubChem
D2 PAM-1: D2 dopamine receptor (human) potentiation | HEK293 T-REx D2, calcium flux, EC20 dopamine potentiation | potentiation, % at 10 µM | 340,000 tested, 0.34% active | AID 485347;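 active means potentiation over 3 SD above the plate norm, cut at about 30% in these data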
Target sequence (P14416 whole entry, looked up): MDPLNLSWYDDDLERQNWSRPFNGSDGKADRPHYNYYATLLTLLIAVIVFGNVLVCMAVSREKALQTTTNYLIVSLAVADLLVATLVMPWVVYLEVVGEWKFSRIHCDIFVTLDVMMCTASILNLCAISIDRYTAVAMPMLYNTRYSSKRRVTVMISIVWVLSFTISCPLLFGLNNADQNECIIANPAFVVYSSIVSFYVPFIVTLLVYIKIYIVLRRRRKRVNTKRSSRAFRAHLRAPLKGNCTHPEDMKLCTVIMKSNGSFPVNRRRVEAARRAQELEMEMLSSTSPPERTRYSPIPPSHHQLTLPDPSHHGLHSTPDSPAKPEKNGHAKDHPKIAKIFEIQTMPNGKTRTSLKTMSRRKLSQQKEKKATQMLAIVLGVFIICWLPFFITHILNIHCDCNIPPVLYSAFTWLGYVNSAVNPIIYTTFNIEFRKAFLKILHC
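Calcium flux readout, no-wash dye, 1 read/s. Inducible HEK293 Trex D2 line, overnight 30 C. Compound alone 180 s (agonist flags), then EC20 dopamine, another 180 s to score potentiation.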
D2 PAM-2: potentiates the human D2 dopamine receptor allosterically; P14416; DiscoveRx D2 beta-arrestin cells, luminescence, 90 min; 100% = 57 uM dopamine signal; potentiation, % (concentration not given with the values); 360,000 tested, 0.23% active; in the data active means potentiation above about 50%
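D2 cells co-treated with compound plus 50 nM dopamine (EC20) for 90 min at 37 deg C to detect potentiation. Beta-arrestin recruitment was read as enzyme-fragment luminescence after 1 h at ambient temperature. Full response was set by 57 uM dopamine.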
D2 ag-1: agonists of human D2 dopamine receptor (beta-arrestin) | P14416 | DiscoveRx PathHunter D2 beta-arrestin, luminescence, 90 min; 100% = 57 uM dopamine signal | activation, % (no concentration beside the values) | 360,000 tested, 0.084% active; in the data active means activation above about 40%
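DiscoveRx PathHunter D2 beta-arrestin cells (2,100/well) attached overnight, then compound-stimulated 90 min at 37 C in HBSS/10 mM HEPES/0.1% Tween-20 buffer; beta-galactosidase complementation read by luminescence after 1 h at ambient temperature. Dopamine 57 uM final (EC100) as control.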
D2 antag: antagonists of human D2 dopamine receptor; HEK293 TREx D2 cells, calcium flux, dopamine EC80; inhibition, % at 10 µM; P14416; AID 485344; 340,000 tested, 2% active; in the data active means inhibition above about 30%; inactive means below that, where a call was filed
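In this primary screen, negative modulation is detected by tracking calcium flux after an EC80 dopamine challenge in inducible HEK293 T-REx D2 cells preexposed to test compound for 180 s.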
D2 ag-2: agonists of human D2 dopamine receptor | P14416 | HEK293 T-REx D2 cells, calcium flux agonist mode | activation, % at 2 µM | 340,000 tested, 0.53% active;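 active means activation over 3 SD above normal in the single-dose calcium agonist read, cut at about 30% in these data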
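Tetracycline-induced HEK293 Trex cells with D2 receptor force-coupled to calcium signaling, plated overnight at 30 C and loaded with no-wash calcium dye. Calcium flux read kinetically for 180 s after compound addition; responses flag agonists.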
Each line names hits and unclear results; the compound was inactive in the other large screens; ! = repeats disagree. Rows were chosen to be rich in hits. Some 2.4% of all compounds tested hit in one or more screens of this group.

COc1ccc(OC)c(NC(=O)CN2C(=O)CSc3ccc(S(=O)(=O)N4CCCC4)cc32)c1	D2 PAM-1 33.1
CCN(CC)c1ccc(/C=C(/C#N)c2nc3ccc(C)cc3[nH]2)c(OC(C)C)c1	D2 ag-2 42
Cc1ccc(CCNC(=O)c2sc3ncccc3c2-n2c(C)ccc2C)cc1	none (no result: D2 PAM-2, D2 ag-1, D2 antag)
COc1ccc(-n2c(CC3C(=O)N(C)c4ccc(C)cc43)nc3ccccc3c2=O)cc1 (stereo unspecified)	none (no result: D2 PAM-2, D2 ag-1, D2 antag)
CCC(C)NC(=O)Cn1c(=O)n(-c2cc(OC)cc(OC)c2)c(=O)c2ccccc21 (stereo unspecified)	none (no result: D2 PAM-2, D2 ag-1, D2 antag, D2 ag-2)
CCCCNC(=O)CCC(=O)Nc1ccc2nc(N3CCN(C)CC3)cc(C)c2c1	none
COc1ccccc1NC(=O)CSc1nnc(NC(=O)Nc2ccc(C)cc2)s1	none (no result: D2 PAM-2, D2 ag-1, D2 antag)
O=C(c1c(F)c(F)c(F)c(F)c1F)N1CCN(Cc2ccc3c(c2)OCO3)CC1	none (no result: D2 PAM-1, D2 antag, D2 ag-2)
Cc1nc(-c2ccc(Cl)cc2)sc1C1(C)CC(c2cccc(F)c2)=NO1 (stereo unspecified)	D2 antag 30
Cc1ccccc1-n1c(-c2ccncc2)n[nH]c1=S	none
CCC(=O)Nc1cccc(-c2csc(-c3ccccc3)n2)c1	D2 antag 38
Cc1nc(-c2cccc(NC(=O)COc3ccc(Cl)cc3)c2)cs1	D2 antag 70
CC(C)c1ccc(OCC(=O)Nc2c3c(nn2C(C)(C)C)CS(=O)(=O)C3)cc1	D2 PAM-2 57
COc1ccc(CN2CCN(c3ccc(F)cc3)CC2)c(OC)c1OC	D2 antag 33
COc1ccc(OC)c(-c2cc(C(=O)Nc3cnn(Cc4ccc(Cl)cc4Cl)c3)no2)c1	none (no result: D2 PAM-2, D2 ag-1, D2 antag)
C=C(C)COc1ccc(-c2[nH]ncc2-c2ccc(OC)cc2)c(O)c1	none (no result: D2 ag-2)
CSc1ncc(Cl)c(C(=O)N(Cc2ccc(C(C)C)cc2)C2CCS(=O)(=O)C2)n1 (stereo unspecified)	none (no result: D2 PAM-2, D2 ag-1, D2 antag, D2 ag-2)
O=C(NCC(c1ccco1)N1CCN(c2ccccc2F)CC1)C(=O)NC1CCCCC1 (stereo unspecified)	none
O=C1Nc2cc(C(=O)N3CCOCC3)ccc2S/C1=C\c1ccccc1	D2 antag 47.4
Clc1cccc(CSc2nnc(C3CCNCC3)o2)c1	none (no result: D2 PAM-2, D2 ag-1, D2 antag)
CC(C)(C)OC(=O)N1CCC(c2c(C(=O)NCC3CCN(C4CCCC4)C3)cnn2-c2ccccc2Cl)CC1 (stereo unspecified)	D2 antag 46
N/C(CN1CCCC1=O)=N\OC(=O)c1ccc(Cl)cc1	none
COC(=O)c1ccccc1NC(=O)c1ncoc1-c1ccco1	none (no result: D2 PAM-2, D2 ag-1, D2 antag)
Cc1ccc2c(Cl)c(C(=O)Nc3ccc4c(c3)OCO4)sc2c1	D2 antag 34
COC(=O)c1ccc(NC(=O)CC2C(=O)N(c3cccc(OC)c3)C(=O)N2Cc2ccco2)cc1 (stereo unspecified)	none (no result: D2 PAM-2, D2 ag-1, D2 antag)
Cc1ccc(N/C(N)=N/c2nc(C)cc(N3CCCCC3)n2)c(C)c1	D2 antag 35.3
COc1ccc(S(=O)(=O)N2CCN(Cc3nc4ccc(C)cc4o3)CC2)cc1	none (no result: D2 PAM-2, D2 ag-1, D2 antag)
COC(=O)CN1C(=O)C(C)(C)Oc2ccc(C(=O)Nc3ccccc3F)cc21	D2 PAM-1 31.1
O=S(=O)(c1ccc2c(c1)OCO2)N1CCN(c2nnnn2-c2ccccc2)CC1	D2 antag 36.2
COc1ccccc1N1CCN(CC(=O)Nc2cccc(F)c2)CC1	D2 antag 31.3
CC(C)COc1ccc(C(=O)Nc2onc3c2CCCC3)cc1	none (no result: D2 PAM-2, D2 ag-1, D2 antag)
O=C(CSc1nc2ccccc2s1)N1CCOCC1	none
CCn1cc(S(=O)(=O)c2cccc(Cl)c2)c(=O)c2cc(F)c(N3CCN(C)CC3)cc21	none (no result: D2 PAM-1, D2 PAM-2, D2 ag-1, D2 antag)
O=C(CSc1nccn1Cc1ccccc1)Nc1ccc2c(c1)OCO2	none (no result: D2 PAM-2, D2 ag-1, D2 antag)
Cc1ccc(CCNC(=O)c2ccc(CS(=O)(=O)c3ccccc3C)o2)cc1	D2 PAM-1 47.1
CCSc1nnc(NC(=O)c2cnccn2)s1	none
Cc1nc2ncnn2c(C)c1CCC(=O)N1CCN(c2cccc(Cl)c2)CC1	none (no result: D2 PAM-2, D2 ag-1, D2 antag, D2 ag-2)
COc1ccc(C)cc1NC(=O)CN1CCN(S(=O)(=O)c2ccc(Br)cc2)CC1	D2 antag 33.5
COc1ccc(NC2=NCCCCC2)cc1	none
COc1ccc(OC)c(N(C)S(=O)(=O)c2ccc3c(c2)NC(=O)CC(=O)N3)c1	none (no result: D2 PAM-2, D2 ag-1, D2 antag)
COc1ccc(-c2nn(C)c3sc(C(=O)Nc4cc(OC)c(OC)c(OC)c4)cc23)cc1OC	none (no result: D2 PAM-2, D2 ag-1, D2 antag)
COc1ccc(/C=C/c2onc(C)c2S(=O)(=O)N2CCC(C(=O)N3CCCCCC3)CC2)cc1	D2 PAM-1 33.7
